Experiment [1] is described as follows: Cell Viability - BJ (AID 421; calls by dose curve;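 note: potency is the fitted concentration of half-maximal effect; cells exposed to compound for 40 hours at 37 °C before readout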). The following applies: BJ fibroblast viability, qHTS. In outline: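 Luminescent ATP signal (CellTiter-Glo, 20 min at room temperature) served as the read-out of viable BJ cells after 40 hours of compound treatment. Responses were scaled between DMSO and 100 uM tamoxifen, and AC50 values were obtained by Hill modeling.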
A general note: qHTS replaces the single test concentration by a dilution series.

Experiment [2] can be described thus: Cell Viability - Jurkat (AID 426;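 active = dose-dependent loss of cell ATP signal giving a full or clear fitted curve, ranked by lower potency value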; note: potency is the fitted concentration of half-maximal effect). The settings on record: qHTS. An outline of the steps:
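Jurkat (clone E6-1, human T-cell leukemia) cells, 5000/well in complete medium, were exposed to compound for 40 hr at 37 °C. Viability was read as intracellular ATP by CellTiter-Glo luminescence; AC50 came from Hill fits of concentration-response data.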

Experiment [3] in a line: Cell Viability - HepG2 (AID 433; calls by dose curve;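 note: potency is the fitted concentration of half-maximal effect; potency for ATP loss meaning cytotoxicity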). The following applies: qHTS. An outline of the steps: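 Cytotoxicity is scored as loss of intracellular ATP in HepG2 cells exposed to compounds for 40 h. Concentration-response curves, normalized to DMSO and 100 uM tamoxifen, give AC50 values.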
Experiment [4] can be described thus: Cell Viability - MRC5 (AID 434; calls by dose curve;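 note: potency is the fitted concentration of half-maximal effect; potency reflects cytotoxicity seen as loss of intracellular ATP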). The following applies: MRC5 lung fibroblast viability, qHTS. In outline: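 MRC5 normal human lung fibroblasts, 1500 cells/well, exposed to compound for 40 hr at 37 C. Cellular ATP was read by CellTiter-Glo luminescence; data normalized to DMSO and 100 uM tamoxifen, with AC50 from Hill fits.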
The nature of experiment [5]: Cell Viability - SK-N-SH (AID 435; calls by dose curve;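 note: potency is the fitted concentration of half-maximal effect; compound exposure lasted 40 h at 37 °C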). The settings on record: SK-N-SH neuroblastoma cell viability qHTS. An outline of the steps: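 Cells seeded at 1500 per well and incubated 5 hr at 37 °C. Compound added, then 40 hr at 37 °C. CellTiter-Glo added, 20 min at room temperature, luminescence read.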
A short description of experiment [6]: Cell Viability - N2a (AID 540).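 Note: plate controls were DMSO alone for no effect and tamoxifen control for full effect; nearly all actives have a fitted effect of over 45% in size.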 The settings on record: N2a mouse neuroblastoma cell viability; at 92.2 µM (top of the series). An outline of the steps: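 Mouse neuroblastoma N2a cells (1500/well) were preincubated 5 hr at 37 °C, then exposed to compounds for 40 hr at 37 °C in complete medium. Viability was read as intracellular ATP by CellTiter-Glo luminescence; AC50 from Hill fits.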

The nature of experiment [7]: Cell Viability - NIH 3T3 (AID 541).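 Note: plate controls were DMSO alone for no effect and tamoxifen positive control for full effect; nearly all actives have a fitted effect of over 25% in size.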 The settings on record: NIH 3T3 cell viability, qHTS; at 92.2 µM (top of the series). In outline: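 NIH 3T3 mouse embryo fibroblasts (1000 cells/well) were plated in complete medium and treated with compound for 40 hr at 37 °C. Viability was read as intracellular ATP by CellTiter-Glo luminescence; AC50 values came from Hill-equation fits of concentration-response data.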

The nature of experiment [8]: Cell Viability - HUV-EC-C (AID 542). Note: potency is the fitted concentration of half-maximal effect; nearly all actives have a fitted effect of over 35% in size. The settings on record: HUV-EC-C endothelial cell viability, qHTS. An outline of the steps: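 HUV-EC-C normal human vascular endothelial cells, 1000 cells/well, pre-incubated 5 hr at 37 °C, then exposed to compounds for 40 hr at 37 °C in complete medium. Viability measured as intracellular ATP by CellTiter-Glo luminescence; AC50 from Hill fits.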

Experiment [9] can be described thus: Cell Viability - H-4-II-E (AID 543). Note: potency is the fitted concentration of half-maximal effect; nearly all actives have a fitted effect of over 35% in size. The settings on record: H-4-II-E rat hepatoma viability. An outline of the steps:
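Rat hepatoma H-4-II-E cells (1500/well) were plated, incubated 5 hr at 37 °C, then exposed to compounds for 40 hr at 37 °C. Cellular ATP was read by CellTiter-Glo luminescence; AC50 came from Hill-equation fits of concentration-response data.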

Experiment [10] in a line: Cell Viability - SH-SY5Y (AID 544). Note: potency is the fitted concentration of half-maximal effect; nearly all actives have a fitted effect of over 55% in size. The settings on record: SH-SY5Y neuroblastoma cell viability. An outline of the steps:
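Human neuroblastoma SH-SY5Y cells (1500/well) in complete medium were exposed to compounds for 40 hr at 37 °C; intracellular ATP was then quantified by CellTiter-Glo luminescence after 20 min at room temperature. AC50 came from Hill-equation concentration-response fits.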

Experiment [11] can be described thus: Cell Viability - Renal Proximal Tubule (AID 545). Note: nearly all actives have a fitted effect of over 40% in size. The settings on record: renal proximal tubule cells viability, primary cells of rat origin; at 91.7 µM (top of the series). In outline:
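Cytotoxicity is scored as a concentration-dependent drop in cellular ATP in primary rat renal proximal tubule cells exposed for 40 hr. AC50 derives from Hill modelling.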

Experiment [12] can be described thus: Cell Viability - Mesenchymal (AID 546).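 Note: potency is the fitted concentration of half-maximal effect; cells exposed to compound for 40 hours before reading.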 The following applies: mesenchymal cells viability, qHTS. In outline:
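Human kidney mesenchymal cells from normal renal glomeruli, 1000 cells/well, rested 5 hr at 37 °C, then treated 40 hr at 37 °C in complete medium. Cellular ATP read by CellTiter-Glo luminescence; AC50 from Hill-equation fits.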

Experiment [13] is described as follows: Cellular Toxicity (caspase-3) HepG2 (AID 654).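 Note: cells exposed to compound for 16 hours before reading; 0% = DMSO alone and 100% = caspase signal from 100 µM tamoxifen.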 The settings on record: HepG2 caspase-3 activation, luminescence, 0% = DMSO only, 100% = tamoxifen; series mostly up to 92.2 µM. An outline of the steps:
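HepG2 cells (1500/well) in complete medium were treated with compounds for 16 hr at 37 °C. Caspase-3/7 activity was then read as luminescence from peptide-aminoluciferin cleavage. AC50 came from Hill fits, normalized to DMSO and 100 uM tamoxifen.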

Experiment [14] can be described thus: Cellular Toxicity (caspase-3) Jurkat (AID 655).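 Note: cells exposed to compound for 16 h at 37 °C before reading.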 The following applies: Jurkat caspase-3 activation, luminescence, DMSO = 0%, tamoxifen = 100%; series mostly up to 92.2 µM. An outline of the steps:
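Caspase 3/7 activation is scored as increased luminescence in Jurkat cells cultured with compound for 16 hours in complete medium. AC50 values come from Hill fits of qHTS concentration-response data normalized to DMSO and 100 uM tamoxifen controls.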

A short description of experiment [15]: Cellular Toxicity (caspase-3) HUV-EC-C (AID 656). The settings on record: HUV-EC-C cells, caspase-3 activation (apoptosis), vehicle = 0, 100 µM tamoxifen = 100%; series mostly up to 92.2 µM. An outline of the steps:
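Read-out: luminescence proportional to caspase 3/7 activity, measured 20 min after adding Caspase-Glo 3/7 reagent. Cells (HUV-EC-C) had received compound for 16 hr at 37°C. Increases relative to DMSO and 100 uM tamoxifen gave concentration-response AC50 values.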

Experiment [16] can be described thus: Cellular Toxicity (caspase-3) SHSY5Y (AID 657).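 Note: cells exposed to compound for 16 hours at 37 °C.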 The settings on record: SH-SY5Y caspase-3 activation, DMSO zero, 10 µM staurosporine = 100%; series mostly up to 91.7 µM. An outline of the steps: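 Cells plated and incubated 5 h at 37 °C, dosed over a concentration range, incubated 16 h, then given Caspase-Glo 3/7 reagent for 1 h at room temperature before luminescence reading. Staurosporine (10 uM) defined full stimulation.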

Experiment [17] is described as follows: Cellular Toxicity (caspase-3) BJ (AID 658). The settings on record: BJ fibroblasts, luminescence, normalized: DMSO 0%, staurosporine 100%; series mostly up to 91.7 µM. An outline of the steps: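 BJ human foreskin fibroblasts, 1000 cells/well, treated 16 hours at 37 °C in complete medium; caspase 3/7 activity by Caspase-Glo luminescence after 1 hr at room temperature. Normalized to DMSO and 10 uM staurosporine; AC50 from Hill fits.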

A short description of experiment [18]: Cellular Toxicity (caspase-3) MRC-5 (AID 659). The following applies: MRC-5 cells, luminescence, normalized: DMSO 0%, 10 µM staurosporine 100%; series mostly up to 91.7 µM. In outline: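 MRC-5 human normal lung fibroblasts, 1500 cells/well, treated 16 h at 37 °C in complete medium. Caspase 3/7 measured by Caspase-Glo luminescence after 1 h at room temperature. Normalized to DMSO and 10 uM staurosporine; AC50 from Hill fit.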

Experiment [19] is described as follows: Cellular Toxicity (caspase-3) Mesangial (AID 660).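 Note: cells exposed to compound for 16 h before the caspase read.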 The settings on record: mesangial cells, normalized: DMSO 0%, 100 µM tamoxifen 100%; series mostly up to 91.7 µM. In outline: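 Human renal glomerular mesangial cells (1000/well) were treated with compounds for 16 h at 37 °C in complete medium, then caspase 3/7 activity was read by Caspase-Glo luminescence. Data were normalized to DMSO and 100 uM tamoxifen; AC50 from Hill fits.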

A number with no mark means an inactive call. Results filed as inconclusive are left out. Activity calls are given as the source filed them. Unless noted, calls come from the whole dose curve; as a rule, active = well fitted curve in the direction sought with a large enough effect; inconclusive = small, poorly fitted or top-dose-only effect, or another doubt; inactive = no such curve, though single readings can be large; an effect the other way counts as inactive or inconclusive.

As for `O=C1c2c(O)ccc([N+](=O)[O-])c2C(=O)c2c([N+](=O)[O-])ccc(O)c21`, the Potency in experiment [1] is 28.5 µM (active); in [2], 25.8 µM (active); in experiment [3], 27.4 µM (active); in experiment [4], 30.1 µM (active); in experiment [5], 28.8 µM (active); in experiment [8], 31.6 µM (active). Further, the Potency is 31.6 µM (active) in experiment [9], 25.1 µM (active) in experiment [10] and 31.6 µM (active) in [12]. For the same compound, the activity change, negative = cytotoxicity in experiment [6] is -111% (active); in experiment [7] it was -139% (active); in experiment [11], -107% (active). The call in [13], in [14], in experiment [15], in experiment [16], in experiment [17] and in experiment [18] was inactive. Also, the outcome in [19] was inactive.
